# Measured values taken from PubChem BioAssay AID588342 (National Center for Advancing Translational Sciences (NCATS), 2011).
# Out of some 360,000 compounds screened, about 25,000 (6.9%) were called active. About 9% were inconclusive and are not listed. The list comes from a sample in which actives are over-represented; it also holds similar structures and randomly drawn compounds. Values without a mark were called inactive. Calls follow the shape of the dose curve; as a rule, active = well fitted inhibition curve with a large enough effect; inconclusive = small, poorly fitted or top-dose-only effect; inactive = flat fitted curve, though single readings scatter.
# Molecular target: Luciferin 4-monooxygenase (Photinus pyralis) (UniProt P08659)
# Experiment: qHTS profiling assay for firefly luciferase inhibitor/activator using purifed enzyme and Km concentrations of substrates (counterscreen for miR-21 project); also: nearly all actives have a fitted effect of over 55% in size;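 as to activity change, negative = inhibition: plate controls were vehicle for no effect and reference inhibitor for full effect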
# Settings: purified FLuc, luminescence inhibition; series mostly up to 57.5 µM; activity change, negative = inhibition: at the top concentration
# Source text: MLPCN Grant: 1 R21 NS059478-01 (miR-21 grant) Assay Provider: NCGC NCGC Assay Overview: Firefly (Photinus pyralis) luciferase is one of the most commonly used transcriptional reporters for a number of reasons. It is considered one of the more dynamically responsive reporters -that is, responsive to changes in reporter transcription - as it requires no post-translational modifications and is enzymatically active directly after protein synthesis (Wood, 1998). Additionally, the half-life of the luciferase protein is short relative to other reporter-gene products (Wood, 1995). Whereas reporters with long half-lives potentially allow for increased signal due to accumulation of reporter-gene product, once accumulated in the cell, dynamic changes in reporter-gene expression may be difficult to detect(Fan and Wood, 2007; Almond et al., 2004). It has been shown that wild-type P. pyralis luciferase has a half-life of approximately […] hours in mammalian cells (Thompson et al., 1991). Firefly luciferase reporter-gene assays are also generally considered one of the most sensitive assay types (Wood, 1995; Wood, 1998). Although light produced in a bioluminescence reaction is of lower intensity than that produced during fluorescence emission, this is offset by little to no background light inherent to luminescent assays. Thus the luciferase reporter can be expressed at much lower levels than fluorescent proteins while still providing robust signal. # However, it was initially observed, in 1991, by Thompson et al., that compounds that resemble the substrates of firefly luciferase (FLuc) can act as competitive inhibitors of the enzyme, and that these compounds, upon interaction with luciferase in the cell, can actually stabilize the protein and increase its half-life. Accumulated intracellular FLuc protein can be measured as an increase in luminescence signal, upon addition of detection reagents (which contain high concentrations of FLuc substrates) commonly used in high-throughput screening. In cell-based reporter gene assays that use FLuc as the reporter gene to quantitate the potential influence of a given compound against the target biology, this apparent increase in luminescence can mistakenly be interpreted as identification of a compound that is active against the target of interest. This is the case for the miR-21 FLuc reporter gene assay used to identify inhibitors of the miR-21 pathway (PubChem AID 2289) - compounds of interest will inhibit miR-21 biogenesis/expression or activity, and are identified by causing an increase in luminescence, due to increased FLuc translation. However, FLuc inhibitory compounds that stabilize the FLuc protein will give an identical read-out, making it difficult to distinguish compounds that are active against the target from those active against FLuc. Previous profiling work to determine the prevalence of compounds that affect FLuc enzymatic activity (PubChem AID 411) identified that ~3% of the MLSMR library (then at ~72K) inhibited FLuc. […] Since the MLSMR had grown to ~350K compounds, and since it was expected that a significant percentage of compounds found active in the miR-21 FLuc assay would be FLuc inhibitors, the library was screened for activity against FLuc using a biochemical assay of purified FLuc and KM concentrations of FLuc substrates (D-luciferin and ATP).
# NCGC Assay Protocol Summary: Reagents: 50mM Tris acetate, pH 7.5; 10mM Mg acetate; 10uM D-luciferin (Sigma #L9504); 10uM ATP; 0.01% Tween-20; 0.05% BSA; 10nM P. pyralis luciferase (Sigma #L9506) Control compounds used were two known firefly luciferase inhibitors (compounds (2) and (5) in Auld et al., 2010), and DMSO. […]
# Chain of Luciferin 4-monooxygenase (Photinus pyralis) (P08659 whole entry, looked up): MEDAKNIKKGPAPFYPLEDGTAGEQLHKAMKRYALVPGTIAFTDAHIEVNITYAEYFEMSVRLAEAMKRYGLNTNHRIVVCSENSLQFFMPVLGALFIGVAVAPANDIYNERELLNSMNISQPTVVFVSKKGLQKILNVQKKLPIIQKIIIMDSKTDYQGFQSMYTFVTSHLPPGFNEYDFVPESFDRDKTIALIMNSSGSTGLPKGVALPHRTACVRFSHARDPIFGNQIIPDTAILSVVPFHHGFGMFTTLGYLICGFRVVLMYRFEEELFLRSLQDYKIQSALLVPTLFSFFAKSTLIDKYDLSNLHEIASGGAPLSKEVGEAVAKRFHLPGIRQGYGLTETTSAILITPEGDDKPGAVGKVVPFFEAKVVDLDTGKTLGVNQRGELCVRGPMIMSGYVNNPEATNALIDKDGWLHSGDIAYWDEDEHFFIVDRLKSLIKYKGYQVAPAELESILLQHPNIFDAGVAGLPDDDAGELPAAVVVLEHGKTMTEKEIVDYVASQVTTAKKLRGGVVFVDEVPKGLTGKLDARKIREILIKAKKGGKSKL
Structure (SMILES),Potency,"activity change, negative = inhibition"
COc1ccc(OC)c(-c2nc(C(N)=O)c3c(n2)n(-c2ccc4c(c2)OCO4)c(=O)n3C)c1,,1.35%
CCOC(=O)c1sc(NC(=O)c2cc(S(=O)(=O)N3CCOCC3)ccc2C)nc1C,,-0.843%
Cc1noc(/C=C/N(C)C)c1S(=O)(=O)N1CCCC(C(=O)Nc2cccc(F)c2)C1 (configuration not stated),,-2.85%
COc1ccc(NC(=O)C/C(C)=N/NC(=O)c2cnccn2)cc1Cl,,0.369%
COc1ccc(C)cc1Nc1nc(-c2c(C)[nH]c3ccccc23)cs1,13.5 µM (active),
CCOCCCNC(=O)c1cc2c(=O)n3ccccc3nc2s1,,-15%
NC(=O)c1ccc(NC(=O)COC(=O)c2ccc([N+](=O)[O-])cc2)cc1,,-0.303%
CC(C)(C)c1ccc(C(=O)NCC(c2ccc(Cl)cc2)N2CCOCC2)cc1 (configuration not stated),,-10.9%
COc1ccc(N2CCN(S(=O)(=O)CCNC(=O)C(c3ccccc3)c3ccccc3)CC2)cc1,,7.73%
COc1ccccc1N1CCN(C(=O)C2Cc3ccccc3CN2C(=O)c2ccco2)CC1 (configuration not stated),,3.04%
Cc1ccccc1Nc1nc(-c2cccnc2)cs1,6.01 µM (active),
Cc1ccc(C(=O)NNc2ncnc3ccccc23)cc1,8.49 µM (active),
Cc1ccc(NC(=O)CSc2nc(CSc3ccc(C)cc3)cc(=O)[nH]2)cc1,21.3 µM (active),
COc1ccc(C(=O)NC2CCN(C(=O)Nc3ccc(F)cc3)CC2)cc1,,-8.45%
CCn1c(NC(=O)c2nn(C)cc2Br)nc2ccccc21,,-17.5%
CCCSc1ncc(Cl)c(C(=O)Nc2sc3c(c2C(=O)NCCOC)CCCC3)n1,,-5.29%
N=c1c2c(-c3ccccc3)c(-c3ccccc3)n(Cc3ccccc3)c2ncn1CCCO,,0.125%
COc1ccc(NS(=O)(=O)c2ccc(NC(=S)NC(=O)/C=C/c3ccc(C)cc3)cc2)nn1,,-2.64%
Cc1cccc(C)c1NC(=O)CN1C(=O)C(C)Oc2ccccc21 (configuration not stated),,1.07%
COc1ccccc1N1CCN(C2C(=O)c3ccccc3N2C(C)=O)CC1 (configuration not stated),,-18%
NC(=O)c1c(Nc2nc3c(F)cccc3s2)sc2c1CCCC2,,-11.7%
CCc1ccc2oc(-c3ccc(C)c(NC(=O)/C=C/c4ccco4)c3)nc2c1,3.01 µM (active),
COc1ccc(NC(=O)c2ccccc2CC[N+](=O)[O-])cc1,,1.33%
CCc1nccn1S(=O)(=O)c1cc(Br)ccc1Br,,-10.3%
C=CCN(CC=C)C(=O)CN1C(=O)c2ccccc2C1=O,,-1.87%
CC(NS(=O)(=O)c1ccc(Cl)cc1)C(=O)Nc1ccc2c(c1)OCCO2 (configuration not stated),,0.952%

Structure (SMILES),Potency,"activity change, negative = inhibition"
Cc1cc(SCc2c(F)cccc2Cl)nc(=O)[nH]1,,1.07%
O=C(O)Cc1ccc(NCc2ccccc2Cl)cc1,7.57 µM (active),
CCSc1nnc2c(n1)OC(c1ccc(OCC(=O)O)cc1)Nc1ccccc1-2 (configuration not stated),,-13.1%
O=C(COC(=O)c1ccccc1Br)Nc1nnc(-c2ccccc2)o1,,-7.96%
CCCNc1ncnc2c1c(-c1ccccc1)cn2-c1ccc(OCC)cc1,,-5.23%
Cc1ccc(C(=O)N2c3ncnn3C3(CCCCC3)[C@@H]3CCCC[C@@H]32)cc1,,-11.4%
Cc1ccccc1-c1nc(SCC(=O)N(C)c2ccccc2)c2c(=O)n(C)c(=O)n(C)c2n1,,-3.06%
CCOC(=O)CCc1c(C)c2ccc(OCc3nn[nH]n3)c(C)c2oc1=O,15.1 µM (active),
Cc1cc(C)c2sc(NC(=O)c3ccc(S(=O)(=O)N4CCCC4)cc3)nc2c1,,-1.89%
COc1ccc2cc(-c3nc(Cl)c4c5c(sc4n3)CC(C)CC5)c(=O)oc2c1 (configuration not stated),,-5.25%
CCN(C(=O)CSc1ncn[nH]1)c1cccc2ccccc12,,0.343%
Cc1ccc(C)c2sc(NC(=O)c3ccc(S(=O)(=O)N4CCCC4)cc3)nc12,,-4.28%
O=C(Cn1nc(C(F)(F)F)c2c1CCCC2)Nc1ccc(Cl)cc1,,-4.17%
COc1cc(CN2CC(C)CC(C)C2)cc([N+](=O)[O-])c1O (configuration not stated),,-0.254%
CCOc1ccc(OCc2cccc(C(=O)N(CC)CC)c2)cc1,1.2 µM (active),
COc1cc(C(=O)NCCS(=O)(=O)N2CCN(c3ccccc3)CC2)cc(OC)c1OC,,-2.54%
Cc1ccc(NC(=O)Nc2cccnc2)cc1,10.7 µM (active),
COc1ccc([N+](=O)[O-])cc1NC(=O)CCc1ccccc1,,-4.23%
CCCCSc1nc2ccccc2[nH]1,16.9 µM (active),
CCc1nc2sc3c(Cl)ncnc3c2c2c1CCCC2,,0.217%
Cc1cc(N(C)C)cc(C)[n+]1[O-],,1.72%
COc1ccccc1NC(=O)/C=C/C(N)=O,,-2.13%
N/C(=N\OC(=O)CCC1CCCCC1)c1ccccn1,0.536 µM (active),
Cc1ccc(C(NC(=O)N2CCCC2)C(Cl)(Cl)Cl)cc1F (configuration not stated),,-0.884%
COc1ccc(CCNC(=O)COC(=O)Cc2cccc(F)c2)cc1,,-0.275%
CC(C)CCNC(=O)CSc1nc2ccccc2nc1Cc1ccc(Cl)cc1,,-4.71%
